Screening data (PubChem BioAssay)
AMA1-RON2 inh: qHTS for Inhibitors of AMA1-RON; Towards Development of Antimalarial Drug Lead: Primary Screen; AlphaScreen AMA1-biotinylated RON2 peptide binding; Potency, µM (top dose mostly 58.2 µM), for inactives: at the highest dose activity change, negative = inhibition, actives largely listed as inhibitors; 360,000 tested, 0.2% active;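 also: 0% = vehicle wells and -100% = peptide control; nearly all actives have a fitted effect of over 45% in size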
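AMA1 (3D7) with his tag at 25 nM final met compounds first, then biotinylated RON2 peptide at 25 nM; detection used donor plus acceptor beads, 10 µg/mL apiece, read by AlphaScreen after 30 min at room temperature.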
Pf growth 48h: Primary qHTS for delayed death inhibitors of the malarial parasite plastid, 48 hour incubation | P. falciparum luciferase growth in erythrocytes, 48 h | Potency, µM (doses to about 28.7 µM), for inactives: top-dose activity change, negative = inhibition, hits mostly inhibitors | 310,000 tested, 5.9% active | AID 504832, 2011; also: % is scaled to controls: 0 for no effect and ±100 for the full control effect
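Parasite viability was followed by luminescence of a genomically integrated firefly luciferase. Cultures held 0.1% parasitemia at 2% hematocrit (final), incubated under 5% CO2 at 37 C.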
Pf growth 96h: Primary qHTS for delayed death inhibitors of the malarial parasite plastid, 96 hour incubation; P. falciparum luciferase reporter growth, 96 h; Potency, µM (doses to about 28.7 µM), without a hit: at the top dose activity change, negative = inhibition, most hits filed as inhibitors; 320,000 tested, 6.9% active; AID 504834, 2011; also: % is scaled to controls: 0 for no effect and ±100 for the full control effect
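Readout is luminescence from an integrated firefly luciferase in P. falciparum. Red cells, 2% hematocrit and 0.05% parasitemia final, were cultured with compound through two parasite generations (96 hours) at 37 C, 5% CO2.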
HCV inh: qHTS Assay for Inhibitors of Hepatitis C Virus (HCV); Huh7.5.1 HCVcc-Cre infection, luciferase reporter, 44 h; 340,000 tested, 3.4% active; Potency, µM (doses to about 41.8 µM), for the others: at the top dose activity change, negative = inhibition, hits mostly inhibitors; also: % is scaled to controls: 0 for no effect and ±100 for the full control effect
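After 44 h co-culture of compound, cells and HCVcc-Cre (~0.5 moi), substrate is added for 15 min at room temperature and luciferase measured over 15 sec. Cells were seeded at 1,000/well and pre-cultured 4 h.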
NS1 inh: qHTS Assay for Inhibitors of Influenza NS1 Protein Function. Potency, µM (series often up to 46.1 µM), for the others: at the top dose activity, positive = more growth. 270,000 tested, 0.4% active. AID 2326, 2010; calls by dose curve; also: actives are rising curves; nearly all actives have a fitted effect of over 50% in size
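S. cerevisiae expressing influenza A NS1, grown in glucose, washed, then diluted 1:100 into pH 6.0 -URA galactose medium with 23 nl compound. Growth recovery read as OD600; NS1-free strain serves as control.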
SARS PLP yeast: qHTS of Yeast-based Assay for SARS-CoV PLP; S. cerevisiae expressing SARS-CoV PLpro, growth rescue; 330,000 tested, 0.19% active; Potency, µM (titrated, usually from 32.9 µM), without a hit: top-dose activity, positive = growth rescue, usual class: activators; calls by dose curve; also: 0% is about no effect; nearly all actives have a fitted effect of over 55% in size
* marks the source's active call; other numbers are inactive results; [ ] = dose if it differs, or a comment. Shown are actives, neighbours in structure and some others; about 12% of the full set was active somewhere. Unless noted, calls follow the shape of the dose curve; as a rule, active = well fitted curve in the direction sought with a large enough effect; inconclusive = small, poorly fitted or top-dose-only effect, or another doubt; inactive = no such curve, though single readings can be large; an effect the other way counts as inactive or inconclusive. Potency is read from the fitted curve at half-maximal effect.

Screening CC(C)(C)Nc1nc(SCC(=O)Nc2ccccc2)nc(N2CCOCC2)n1 returned AMA1-RON2 inh -21.6%, Pf growth 48h 9.28µM*, Pf growth 96h inconclusive, HCV inh inconclusive, NS1 inh -4.7% and SARS PLP yeast -0.9%.
Cc1ccc(Cl)cc1N1CCN(C(=O)CCS(=O)(=O)c2cccc3nonc23)CC1 was read as AMA1-RON2 inh -22.4%, Pf growth 48h inconclusive, Pf growth 96h 11.7µM*, HCV inh -12.2%, NS1 inh 10.8% and SARS PLP yeast -17.2%.
COc1ccc(CCC(=O)Nc2nnc(C(F)(F)F)s2)cc1 was read as AMA1-RON2 inh -10.1%, Pf growth 48h inconclusive, Pf growth 96h 14.7µM*, HCV inh 7.2%, NS1 inh -10.5% and SARS PLP yeast 14.2%.
Screening O=C(Nc1ccc(OC(F)F)cc1)c1cc(S(=O)(=O)N2CCCCC2)ccc1N1CCOCC1 returned AMA1-RON2 inh -7.1%, Pf growth 48h inconclusive, Pf growth 96h 4.65µM*, HCV inh -10.0% and SARS PLP yeast 5.8%.
Cc1nn(-c2ccc(NC(=O)c3ccncc3)cc2)c(C)c1Cl was read as AMA1-RON2 inh -11.1%, Pf growth 48h -9.3%, Pf growth 96h -40.2%, HCV inh 3.16µM*, NS1 inh -14.4% and SARS PLP yeast 2.1%.
Screening CN(CC(=O)Nc1ccc(Cl)cc1)C(=O)CNC(=O)c1cccs1 returned AMA1-RON2 inh 6.5%, Pf growth 48h -25.2%, Pf growth 96h -15.8%, HCV inh inconclusive and SARS PLP yeast 2.5%.
`Cc1cc(C)c(S(=O)(=O)c2cccc(Br)c2C)c(Cl)n1` gave AMA1-RON2 inh -1.6%, Pf growth 48h 0.0%, Pf growth 96h 4.2%, HCV inh 6.4%, NS1 inh -0.7% and SARS PLP yeast 3.9%.
Screening COc1ccc(NC(=O)C2=CCN(S(=O)(=O)c3ccccc3)CC2)cc1OC returned AMA1-RON2 inh -0.6%, Pf growth 48h inconclusive, Pf growth 96h inconclusive, HCV inh 1.1%, NS1 inh -16.4% and SARS PLP yeast -1.5%.
`C=CCN1C(c2ccc(Br)cc2)=CS/C1=C(/C#N)c1nnc(N2CCOCC2)n1-c1ccccc1` gave AMA1-RON2 inh 23.0%, Pf growth 48h inconclusive, Pf growth 96h inconclusive, HCV inh inconclusive, NS1 inh -18.5% and SARS PLP yeast 9.8%.
Screening CC1(C)NC(=O)N(CC(=O)N2CCN(c3cccc(Cl)c3)CC2)C1=O returned AMA1-RON2 inh 10.1%, Pf growth 48h 7.1%, Pf growth 96h 26.6%, HCV inh 2.8% and SARS PLP yeast -6.4%.
O=C(CCCc1c[nH]c2ccccc12)N1CCCCCC1 was read as AMA1-RON2 inh -7.7%, Pf growth 48h 2.5%, Pf growth 96h 5.86µM*, HCV inh -2.2%, NS1 inh -12.8% and SARS PLP yeast 3.5%.
`CCc1csc(CCNC(=O)C2CCC(=O)N(CCc3cccc(F)c3)C2)n1` (centres undefined) gave AMA1-RON2 inh -19.8%, Pf growth 48h 4.3%, Pf growth 96h 1.1%, HCV inh -4.2%, NS1 inh -0.7% and SARS PLP yeast -0.7%.
For O=C(c1cccc(C(F)(F)F)c1)C1CCCN(C(=O)CCn2cnnn2)C1 (centres undefined) the results were AMA1-RON2 inh 0.6%, Pf growth 48h 1.0%, Pf growth 96h 4.8%, HCV inh 36.4%, NS1 inh 2.9% and SARS PLP yeast 1.5%.
`COc1ccc(C(=O)NCCc2c[nH]c3ccccc23)cc1S(=O)(=O)N1CCCCC1C` (centres undefined) gave AMA1-RON2 inh -12.3%[11.6 µM], Pf growth 48h 8.28µM*, Pf growth 96h 13.1µM*, HCV inh inconclusive and SARS PLP yeast 7.9%.
For CCOC(=O)COc1cc(Br)c(/C=N/Nc2ccccc2)cc1OC the results were AMA1-RON2 inh 10.2%, Pf growth 48h 8.28µM*, Pf growth 96h 10.4µM*, HCV inh 1.5%, NS1 inh -0.2% and SARS PLP yeast -2.7%.
For CC(C(=O)Nc1cccc(S(=O)(=O)N2CCOCC2)c1)N1CCN(C)CC1 (centres undefined) the results were AMA1-RON2 inh 4.8%, Pf growth 48h 29.0%, Pf growth 96h inconclusive, HCV inh 4.1%, NS1 inh 8.0% and SARS PLP yeast 0.5%.
Clc1cccc(Cl)c1Cn1cnc2c(NCc3ccco3)ncnc21 was read as AMA1-RON2 inh -1.4%, Pf growth 48h -9.4%, HCV inh -1.8%, NS1 inh -15.5% and SARS PLP yeast 16.6%.
CCCNC(=O)c1ccccc1NC(=O)c1ccccc1N(C)S(=O)(=O)c1ccc(C)cc1 was read as AMA1-RON2 inh -3.1%, Pf growth 48h 8.28µM*, Pf growth 96h 11.0%, HCV inh inconclusive, NS1 inh 1.9% and SARS PLP yeast 7.7%.
`Cc1ccc(NC2=NC3(CCCCC3)N=C(N)N2)c(C)c1` gave AMA1-RON2 inh -4.9%, Pf growth 48h inconclusive, Pf growth 96h 8.28µM*, HCV inh 5.4%, NS1 inh -5.2% and SARS PLP yeast 5.5%.
`CCCCN(CC)Cc1ccc(CNC(=O)Nc2ccc(F)cc2)o1` gave AMA1-RON2 inh 2.1%, Pf growth 96h inconclusive, HCV inh 11.2µM*, NS1 inh 8.2% and SARS PLP yeast 7.3%.
Screening CCOC(=O)C(CC)Sc1ncnc2nc[nH]c12 (centres undefined) returned AMA1-RON2 inh 1.4%, Pf growth 48h -23.7%, Pf growth 96h 10.4µM*, HCV inh 12.2%, NS1 inh -5.5% and SARS PLP yeast 10.8%.
For O=c1cc(N2CCc3ccccc3C2)[nH]c(=O)n1-c1ccc(Br)cc1 the results were AMA1-RON2 inh -1.6%, Pf growth 48h 20.7%, Pf growth 96h 7.38µM*, HCV inh 25.5%, NS1 inh 3.0% and SARS PLP yeast -0.3%.
Screening CC(C)CCNC(=O)CCS(=O)(=O)c1cccc2nonc12 returned AMA1-RON2 inh 42.4%, Pf growth 48h 3.8%, Pf growth 96h 11.7µM*, HCV inh 4.4%, NS1 inh 1.7% and SARS PLP yeast 3.7%.
Screening N#Cc1ccccc1OCC(=O)Nc1nc(-c2ccccn2)cs1 returned AMA1-RON2 inh -11.1%.
CC(=O)N/C(=N/c1nc(C)cc(C)n1)Nc1cc(C)cc(C)c1 was read as AMA1-RON2 inh -4.6%, Pf growth 96h inconclusive, HCV inh 14.9%, NS1 inh 4.7% and SARS PLP yeast 3.7%.
